Assay results taken from the supplement of paper PMC10849652.
The full data set covers some 7,900 targets. This sample favours those with a hit. About 0.6% of all pairs of compound and target were hits. Unmarked numbers belong to inactive results.

Columns and labels:
Experiment in all cases: log2 fold change, soluble protein after heating vs DMSO (PISA); higher = thermal stabilisation; K562 cells, 10 uM, 30 min; active = over 0.2 and 3.5 SD of the protein, either way, in both replicates (recomputed)
[1] = compound: COC1=CC=C(C=C1)CN2C=CC3=C2C=C(C=C3)C(=O)NO
Summary of the method: (§1)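 For each measurement, 10 μM compound was applied for 30 min to K562 cells at 2×10^6 cells/mL. Aliquots were heated for 3 min across 48°C-58°C, pooled, and extracted in PBS with 0.5% NP-40 at 4°C; the supernatant after 21,000xg for 90 min was soluble protein. This was quantified by TMTpro 16plex LC-MS/MS with channel sums equalised, and thermal stability was reported relative to control samples from duplicates, on a log2 fold-change scale.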

filanesib = compound: CON(C)C(=O)N1N=C(c2cc(F)ccc2F)S[C@@]1(CCCN)c1ccccc1 [filanesib]
Summary of the method: as §1

zotarolimus = compound: CO[C@H]1C[C@@H]2CC[C@@H](C)[C@@](O)(O2)C(=O)C(=O)N2CCCC[C@H]2C(=O)O[C@H]([C@H](C)C[C@@H]2CC[C@H](n3cnnn3)[C@H](OC)C2)CC(=O)[C@H](C)/C=C(\C)[C@@H](O)[C@@H](OC)C(=O)[C@H](C)C[C@H](C)/C=C/C=C/C=C/1C [zotarolimus]
Summary of the method: as §1

idasanutlin = compound: COc1cc(C(=O)O)ccc1NC(=O)[C@@H]1N[C@@H](CC(C)(C)C)[C@](C#N)(c2ccc(Cl)cc2F)[C@H]1c1cccc(Cl)c1F [idasanutlin]
Summary of the method: as §1

alisertib = compound: COc1cc(Nc2ncc3c(n2)-c2ccc(Cl)cc2C(c2c(F)cccc2OC)=NC3)ccc1C(=O)O [alisertib]
Summary of the method: as §1

[2] = compound: COc1cc2nc(-c3cc(F)ccc3O)nc(N[C@@H]3CNC[C@H]3C(C)(C)O)c2cc1OC
Summary of the method: as §1

gefitinib = compound: COc1cc2ncnc(Nc3ccc(F)c(Cl)c3)c2cc1OCCCN1CCOCC1 [gefitinib]
Summary of the method: as §1

[3] = compound: COc1cccc2cc(-c3nc([C@H]4CC[C@H](C(=O)O)CC4)n4ncnc(N)c34)[nH]c12
Summary of the method: as §1

lapatinib = compound: CS(=O)(=O)CCNCc1ccc(-c2ccc3ncnc(Nc4ccc(OCc5cccc(F)c5)c(Cl)c4)c3c2)o1 [lapatinib]
Summary of the method: as §1

pictilisib = compound: CS(=O)(=O)N1CCN(Cc2cc3nc(-c4cccc5[nH]ncc45)nc(N4CCOCC4)c3s2)CC1 [pictilisib]
Summary of the method: as §1

Sequence of UniProt O00116 (O00116 whole entry, looked up): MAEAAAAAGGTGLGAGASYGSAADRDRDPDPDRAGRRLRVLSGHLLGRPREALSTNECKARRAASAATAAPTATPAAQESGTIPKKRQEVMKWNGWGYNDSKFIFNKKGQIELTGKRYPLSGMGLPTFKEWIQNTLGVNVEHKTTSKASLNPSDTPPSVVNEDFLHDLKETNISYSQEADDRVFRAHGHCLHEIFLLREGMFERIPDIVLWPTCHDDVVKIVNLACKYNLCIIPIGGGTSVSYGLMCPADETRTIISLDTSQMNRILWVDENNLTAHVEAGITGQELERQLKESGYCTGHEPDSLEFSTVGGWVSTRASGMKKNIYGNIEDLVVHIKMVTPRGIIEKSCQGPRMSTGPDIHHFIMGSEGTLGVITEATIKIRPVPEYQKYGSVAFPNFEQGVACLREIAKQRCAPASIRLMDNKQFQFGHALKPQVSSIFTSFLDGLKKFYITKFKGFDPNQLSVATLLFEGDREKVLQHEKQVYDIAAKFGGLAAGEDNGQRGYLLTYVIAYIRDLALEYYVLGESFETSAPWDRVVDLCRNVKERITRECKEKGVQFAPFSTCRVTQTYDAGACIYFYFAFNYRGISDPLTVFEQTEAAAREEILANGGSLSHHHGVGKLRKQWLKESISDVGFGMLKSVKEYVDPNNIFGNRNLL
Sequence of UniProt Q13685 (Q13685 whole entry, looked up): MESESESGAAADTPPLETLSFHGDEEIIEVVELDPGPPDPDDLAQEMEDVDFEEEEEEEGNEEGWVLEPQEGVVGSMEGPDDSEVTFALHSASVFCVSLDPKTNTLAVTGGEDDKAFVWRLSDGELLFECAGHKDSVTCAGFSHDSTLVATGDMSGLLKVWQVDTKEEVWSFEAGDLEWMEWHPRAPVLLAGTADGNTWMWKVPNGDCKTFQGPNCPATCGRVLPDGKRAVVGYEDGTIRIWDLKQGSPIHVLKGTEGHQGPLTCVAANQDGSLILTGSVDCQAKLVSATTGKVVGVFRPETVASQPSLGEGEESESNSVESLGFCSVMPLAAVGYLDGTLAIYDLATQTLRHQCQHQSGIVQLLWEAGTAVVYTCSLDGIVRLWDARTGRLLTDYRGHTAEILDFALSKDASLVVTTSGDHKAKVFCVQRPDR
Sequence of UniProt P54886 (P54886 whole entry, looked up): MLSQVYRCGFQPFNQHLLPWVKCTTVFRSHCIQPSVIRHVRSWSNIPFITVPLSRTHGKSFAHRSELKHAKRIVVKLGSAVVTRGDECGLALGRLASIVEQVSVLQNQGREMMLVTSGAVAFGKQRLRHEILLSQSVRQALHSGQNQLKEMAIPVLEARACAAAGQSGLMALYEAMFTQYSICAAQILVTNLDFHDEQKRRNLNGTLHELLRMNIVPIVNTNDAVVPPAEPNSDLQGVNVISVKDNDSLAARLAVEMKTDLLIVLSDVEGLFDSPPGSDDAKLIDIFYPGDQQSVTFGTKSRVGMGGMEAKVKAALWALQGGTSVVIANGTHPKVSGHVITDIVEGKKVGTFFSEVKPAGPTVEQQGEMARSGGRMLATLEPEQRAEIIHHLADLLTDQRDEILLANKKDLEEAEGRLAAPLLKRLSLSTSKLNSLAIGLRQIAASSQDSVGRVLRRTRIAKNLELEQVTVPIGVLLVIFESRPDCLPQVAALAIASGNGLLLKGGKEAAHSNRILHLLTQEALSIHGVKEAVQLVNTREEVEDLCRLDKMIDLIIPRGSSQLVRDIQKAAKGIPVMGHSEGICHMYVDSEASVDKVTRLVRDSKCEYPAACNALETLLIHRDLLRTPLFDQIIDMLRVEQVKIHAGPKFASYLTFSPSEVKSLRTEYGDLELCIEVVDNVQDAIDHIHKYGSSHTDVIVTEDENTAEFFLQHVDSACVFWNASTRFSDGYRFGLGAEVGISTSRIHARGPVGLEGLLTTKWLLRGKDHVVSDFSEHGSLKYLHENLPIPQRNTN
Sequence of UniProt O75882 (O75882 whole entry, looked up): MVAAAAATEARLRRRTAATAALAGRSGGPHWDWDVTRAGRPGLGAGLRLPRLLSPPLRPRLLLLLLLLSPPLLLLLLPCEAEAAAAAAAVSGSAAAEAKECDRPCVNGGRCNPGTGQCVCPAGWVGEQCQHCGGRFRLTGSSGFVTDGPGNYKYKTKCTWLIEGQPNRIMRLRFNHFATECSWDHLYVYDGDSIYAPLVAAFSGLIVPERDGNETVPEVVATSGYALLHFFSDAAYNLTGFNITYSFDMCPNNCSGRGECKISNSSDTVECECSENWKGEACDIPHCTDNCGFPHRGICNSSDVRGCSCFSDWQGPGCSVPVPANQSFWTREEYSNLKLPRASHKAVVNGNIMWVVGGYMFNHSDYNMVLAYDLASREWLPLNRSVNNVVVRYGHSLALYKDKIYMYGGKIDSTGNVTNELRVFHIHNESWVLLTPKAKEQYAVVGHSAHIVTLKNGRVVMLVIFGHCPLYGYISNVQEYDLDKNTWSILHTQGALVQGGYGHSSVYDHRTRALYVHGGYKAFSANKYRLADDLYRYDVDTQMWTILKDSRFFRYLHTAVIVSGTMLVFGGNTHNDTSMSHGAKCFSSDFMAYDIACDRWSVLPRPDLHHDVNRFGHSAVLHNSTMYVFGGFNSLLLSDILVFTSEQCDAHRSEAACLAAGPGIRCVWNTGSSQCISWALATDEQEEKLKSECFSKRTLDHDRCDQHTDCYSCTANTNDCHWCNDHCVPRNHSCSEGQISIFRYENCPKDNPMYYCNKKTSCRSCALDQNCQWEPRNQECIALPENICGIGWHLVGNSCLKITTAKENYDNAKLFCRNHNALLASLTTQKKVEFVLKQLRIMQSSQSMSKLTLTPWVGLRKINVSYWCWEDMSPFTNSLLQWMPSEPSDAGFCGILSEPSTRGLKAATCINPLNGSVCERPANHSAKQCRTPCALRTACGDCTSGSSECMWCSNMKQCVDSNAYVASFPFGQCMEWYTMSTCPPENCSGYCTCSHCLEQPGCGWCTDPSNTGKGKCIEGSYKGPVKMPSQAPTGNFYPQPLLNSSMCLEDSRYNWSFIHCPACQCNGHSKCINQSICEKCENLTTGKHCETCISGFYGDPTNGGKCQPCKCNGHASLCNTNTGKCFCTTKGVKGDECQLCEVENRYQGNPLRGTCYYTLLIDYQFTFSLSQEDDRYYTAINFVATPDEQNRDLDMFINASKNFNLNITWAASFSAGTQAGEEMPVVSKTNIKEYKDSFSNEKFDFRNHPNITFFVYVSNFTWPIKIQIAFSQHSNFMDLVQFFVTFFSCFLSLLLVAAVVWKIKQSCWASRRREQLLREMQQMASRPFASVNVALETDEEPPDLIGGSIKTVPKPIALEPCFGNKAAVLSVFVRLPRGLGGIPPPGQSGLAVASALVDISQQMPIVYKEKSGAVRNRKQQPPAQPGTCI
Sequence of UniProt O94973 (O94973 whole entry, looked up): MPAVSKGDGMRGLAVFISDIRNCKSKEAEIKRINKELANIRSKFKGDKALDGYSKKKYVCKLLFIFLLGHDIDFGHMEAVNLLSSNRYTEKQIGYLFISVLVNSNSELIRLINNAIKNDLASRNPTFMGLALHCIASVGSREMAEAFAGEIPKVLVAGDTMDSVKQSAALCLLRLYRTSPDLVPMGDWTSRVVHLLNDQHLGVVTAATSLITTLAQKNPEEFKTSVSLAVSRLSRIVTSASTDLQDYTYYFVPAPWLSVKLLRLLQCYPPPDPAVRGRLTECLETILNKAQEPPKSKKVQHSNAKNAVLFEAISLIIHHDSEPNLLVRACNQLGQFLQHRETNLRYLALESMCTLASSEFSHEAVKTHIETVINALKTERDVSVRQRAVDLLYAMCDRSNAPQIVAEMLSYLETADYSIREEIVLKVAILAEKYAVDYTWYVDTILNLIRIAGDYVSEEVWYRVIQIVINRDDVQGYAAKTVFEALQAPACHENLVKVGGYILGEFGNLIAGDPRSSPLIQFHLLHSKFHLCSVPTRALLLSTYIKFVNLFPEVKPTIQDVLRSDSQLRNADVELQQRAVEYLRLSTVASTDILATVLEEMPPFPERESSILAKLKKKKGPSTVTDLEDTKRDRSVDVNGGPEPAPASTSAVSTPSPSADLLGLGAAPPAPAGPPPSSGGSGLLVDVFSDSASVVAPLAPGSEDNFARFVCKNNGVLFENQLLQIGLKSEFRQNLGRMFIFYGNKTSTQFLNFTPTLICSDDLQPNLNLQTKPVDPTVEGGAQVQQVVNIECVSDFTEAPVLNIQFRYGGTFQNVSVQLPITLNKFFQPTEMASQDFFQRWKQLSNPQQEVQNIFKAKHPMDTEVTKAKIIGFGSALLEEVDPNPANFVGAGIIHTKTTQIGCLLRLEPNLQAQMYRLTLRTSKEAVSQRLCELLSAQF
Sequence of UniProt Q9UKV5 (Q9UKV5 whole entry, looked up): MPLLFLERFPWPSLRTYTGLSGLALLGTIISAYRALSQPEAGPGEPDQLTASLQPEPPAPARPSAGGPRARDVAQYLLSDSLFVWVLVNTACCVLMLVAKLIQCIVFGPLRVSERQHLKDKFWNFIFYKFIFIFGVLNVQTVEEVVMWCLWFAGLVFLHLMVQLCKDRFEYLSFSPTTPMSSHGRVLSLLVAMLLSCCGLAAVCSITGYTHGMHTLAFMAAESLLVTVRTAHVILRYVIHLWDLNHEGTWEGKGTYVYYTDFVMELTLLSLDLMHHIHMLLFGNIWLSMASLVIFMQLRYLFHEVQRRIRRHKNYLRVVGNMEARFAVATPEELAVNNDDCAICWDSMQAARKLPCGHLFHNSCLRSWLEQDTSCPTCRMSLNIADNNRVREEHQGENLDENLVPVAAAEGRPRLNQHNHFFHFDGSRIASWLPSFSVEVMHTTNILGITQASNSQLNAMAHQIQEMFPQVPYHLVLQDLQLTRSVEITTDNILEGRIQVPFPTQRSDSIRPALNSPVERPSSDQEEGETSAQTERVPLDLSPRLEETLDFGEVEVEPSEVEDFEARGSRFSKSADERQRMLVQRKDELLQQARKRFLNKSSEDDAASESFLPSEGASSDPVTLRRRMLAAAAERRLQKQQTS

Target	log2 fold change [1]	log2 fold change (filanesib)	log2 fold change (zotarolimus)	log2 fold change (idasanutlin)	log2 fold change (alisertib)	log2 fold change [2]	log2 fold change (gefitinib)	log2 fold change [3]	log2 fold change (lapatinib)	log2 fold change (pictilisib)
BID isoform 2 (UniProt P55957)	0.045	0.016	0.08	0.016	-0.045	-0.006	0	0.089	0.005	0.038
AMFR (UniProt Q9UKV5)	-0.048	-0.066	-0.017	0.037	-0.012	-0.136	0.071	0.016	0.003	-0.093
ASNS (UniProt P08243)	0.027	-0.073	-0.002	-0.021	-0.027	0.02	-0.032	0.034	-0.017	0.019
ALDH2 (UniProt P05091)	-0.011	-0.142	0.055	-0.104	0.015	-0.006	0.028	0.069	-0.02	0.043
ALDH18A1 (UniProt P54886)	-0.024	-0.01	0.045	-0.233	-0.09	0.215	-0.18	0.067	-0.652 (active)	-0.101
ARMC10 (UniProt Q8N2F6)	0.011	0.046	0.107	-0.092	-0.039	0.117	0.004	-0.133	-0.01	0.07
BRIX1 (UniProt Q8TDN6)	-0.006	0.574	0.132	0.397	-0.23	-0.224	-0.039	-0.193	0.218	-0.004
ACACB (UniProt O00763)	-0.019	0.258	0.132	-0.042	-0.168	0.039	-0.02	-0.371	0.068	0.038
ATIC (UniProt P31939)	0.047	-0.039	0.046	-0.03	-0.092	-0.027	0.114	-0.008	-0.001	-0.008
AP2A2 isoform 2 (UniProt O94973)	0.009	0.064	0.003	0.022	-0.095	0.083	0.027	0	0.01	-0.002
ATP6V1H (UniProt Q9UI12)	0.035	-0.106	0.055	-0.067	-0.1	-0.064	-0.121	-0.073	-0.009	-0.063
AKAP8L (UniProt Q9ULX6)	0.032	0.064	0.097	0.205	0.041	-0.212	0.008	0.001	0.034	0.019
ARHGAP1 (UniProt Q07960)	-0.016	0.084	0.038	0.004	-0.011	0.152	0.005	-0.036	-0.035	0.024
BRAP (UniProt Q7Z569)	0.062	0.02	0.01	0.028	-0.058	-0.108	0.053	-0.134	0.073	-0.055
AIP (UniProt O00170)	0.06	-0.041	0.021	-0.019	-0.046	0.054	-0.002	-0.019	-0.019	0.015
ALDH1B1 (UniProt P30837)	0.051	-0.1	0.029	-0.122	-0.045	-0.009	0.091	0.075	-0.003	0.062
ACADVL isoform 3 (UniProt P49748)	0	-0.069	0.019	-0.04	-0.031	-0.089	-0.019	0.025	-0.12	0.093
ATRN (UniProt O75882)	-0.243	-0.037	0	-0.032	0.095	-0.004	0.108	0.111	0.043	0.153
APOH (UniProt P02749)	0.03	-0.156	-0.696	1.05 (active)	0.151	-0.059	-0.307	0.529	-0.197	-0.537
BZW2 (UniProt Q9Y6E2)	-0.029	-0.05	0.02	-0.126	-0.056	0.011	-0.009	0.023	-0.055	-0.034
AGPS (UniProt O00116)	0.074	-0.145	0.05	-0.037	-0.03	-0.044	0.069	0.048	0.018	-0.003
BLVRB (UniProt P30043)	0.113	-0.073	0.024	-0.045	-0.07	0.045	0.061	0.015	0.071	0.037
ADRM1 (UniProt Q16186)	0.088	0.008	0.057	-0.073	-0.031	-0.029	-0.055	-0.045	0.022	-0.013
ABHD17A isoform 2 (UniProt Q96GS6)	-0.194	0.086	0.012	0.034	0.032	0.069	0.081	0.027	-0.038	0.077
AAMP (UniProt Q13685)	-0.031	0.003	0.029	-0.052	-0.049	-0.027	0.026	0.033	0.024	-0.002
BYSL (UniProt Q13895)	-0.033	0.078	0.065	-0.057	0.022	0.207	-0.03	-0.057	0.032	-0.022
AAR2 (UniProt Q9Y312)	0.022	0.111	0.042	0.002	-0.129	0.104	0.075	0.058	-0.005	-0.082
